According to ChEMBL document CHEMBL3988442, “University of Dundee, Small-Polar-MMV Screening Library” (2021):
In all, about 48,000 compounds went through this assay and about 13,000 (27%) showed an effect of 50% or more. The list shows a part of the results.

Each compound was assayed on Wolbachia pipientis (assay: Anti-Wolbachia Cell-Based Screen). Settings: 5 µM.
Format: functional
Parameters: scale not given: in the data most compounds retested in dose-response had high values

SMILES | Percent Effect [%]
CCc1cc2cc(OC)c(OC)cc2nc1SCCN1CCCCC1.Cl | 130.7
CN(C)Cc1ccc(C(N)=O)cc1NC(=O)c1cccc(C#N)c1 | -8.387
CCC(NC(=O)C(C)C)c1ccccc1C (configuration not stated) | 112
COCCN1C[C@@H]2CN(c3cnccn3)C[C@@H]2C1=O | -23.71
O=C(O)C(F)(F)F.O=C(O)C(F)(F)F.O=C(O)c1cc2c(nc1-c1ccoc1)CCN(CC1CCOC1)CC2 (configuration not stated) | 7.736
CSc1nnc(CC2CCN(C(=O)Cc3ccncc3)CC2)n1C | -0.6807
Cc1cc(C)c(CNC(=O)N2CCN(c3ncccn3)CC2)c(=O)[nH]1 | -5.06
O=C(NCCc1nnc2n1CCC2)NCC1(c2ccccc2)CC1 | 95.51
CN1CCC(NC(=O)Cc2csc(C(C)(C)C)n2)CC1 | -5.316
Cc1cccc(CN2CC3(CCN(C(=O)N(C)C)CC3)OCC2=O)n1.O=C(O)C(F)(F)F | 105.7
C[C@@H]1CN(C(=O)CCCN2CCCC2)CC[C@@]1(O)C1CCOCC1 | -4.515
Cc1ccc(NC(=O)NC(C)c2nc[nH]n2)cc1Cl (configuration not stated) | -5.292
Cc1ccnc(C2CCN(C(=O)c3cnn(C)c3)CC2)n1 | 85.52
CC(=O)NCCN1CCC(c2cccs2)CC1 | -11.86
c1cc2nccc(CC3CCCN(Cc4ncc[nH]4)CC3)c2cn1 (configuration not stated) | 3.513
CS(=O)(=O)c1nnc(NC(=O)CCc2ccc(Cl)s2)[nH]1 | -11.44
O=C(Cc1cccs1)N1CCOCC1CO (configuration not stated) | -3.953
CCc1nc(CN(C)CC2CCN(CCO)CC2)no1 | -13.45
CCOc1ccc(OC2CCCN(c3cnn(C)c3)C2=O)cc1 (configuration not stated) | 7.424
O=C(O)CC(O)(CC(=O)O)C(=O)O.c1ccc(CC2CCN(Cc3ccnc(-c4cccnc4)n3)CC2)cc1 | 2.968
O=C(Cc1cccs1)N1CCC(O)(CN2CCc3ccccc3C2)C1 (configuration not stated) | 105.2
O=C(Nc1ccccc1)N1CCc2nc(C(=O)N3CCCC3)sc2CC1 | 124.8

SMILES | Percent Effect [%]
CSC(C)(C)CNC(=O)NCc1cccc(-n2cncn2)c1 | 2.602
Cc1nccn1CCCC(=O)Nc1nc(C(C)C)nn1C | -14.12
CN(C)[C@@H]1CN(C(=O)c2ccc(C#N)cc2)[C@@H]2CCCO[C@H]12.O=C(O)C(F)(F)F | 5.598
CCN(CC)C(C(=O)NCc1ccc(N2CCCC2)nc1)C(C)C (configuration not stated) | 0.1706
CNC(=O)NC(=O)Cn1cc(-c2ccccc2)cn1 | -1.753
CC(NCc1ccc(F)cc1)c1ccc(S(C)(=O)=O)cc1 (configuration not stated) | 8.945
CNC(=O)c1cc2c(nc1NCC(C)C)CCN(c1ncccn1)CC2.O=C(O)C(F)(F)F | -3.442
COc1c(CNCC(=O)N2CCN(C)CC2)c(C(C)C)nn1C | 95.67
CCc1ncnc2c1CCN(Cc1ccccn1)CC2.O=C(O)C(F)(F)F.O=C(O)C(F)(F)F | 16.56
Cc1cnc(CN2CCCC(c3nc4ccccc4n3C(C)C)C2)o1 (configuration not stated) | -8.983
Cc1cnc(-c2nc(C3CCCN(Cc4cccs4)C3)no2)cn1 (configuration not stated) | 85.43
Cc1nc(-c2ccccc2)n(CC(=O)NC2CCCC2)n1 | 94.43
CCn1c(C)nnc1SCCNC(=O)c1cccc2ccnn12 | -3.845
Cc1nc(C(=O)N2CCCC2c2cncc(CN3CCCC3)n2)co1 (configuration not stated) | 62.39
CC(=O)N1CCN(c2ccccc2CNc2ccc(C)cn2)CC1 | 1.224
Cn1ccc(C(=O)N2CCCC(c3cc(O)n(C)n3)C2)n1 (configuration not stated) | 89.67
Cc1noc([C@H]2CC[C@@H]3[C@@H](CCN3S(C)(=O)=O)O2)n1 | 5.645
CCc1nsc(N2CCc3sccc3C2)n1 | 12.97
Cc1ccc(CN2CC[C@@H]3[C@@H](CO[C@H]3CN3CCN(C)CC3)C2)s1.O=C(O)C(F)(F)F.O=C(O)C(F)(F)F.O=C(O)C(F)(F)F | 97.55
O[C@H]1[C@H](n2cc(-c3ccccc3)nn2)c2ccccc2C12CCNCC2 | -3.237
CCOCCC(=O)Nc1cc(C)cnc1OC | 1.473
Cc1cc(NC(=O)N2CCOCC2)nn1-c1cccc(Cl)c1 | 1.002

SMILES | Percent Effect [%]
Cc1c[nH]nc1C1CN(Cc2cnn(-c3ccccc3C(=O)O)c2)C1 | 143.7
CCN(Cc1ccccn1)Cc1cc(Cl)ccc1OC | -5.315
CCC(NC(=O)c1cccc2cc[nH]c12)C(=O)N1CCOCC1 (configuration not stated) | 1.714
Cc1cc(C)cc(CN2CCN(Cc3ccc4nonc4c3)CC2=O)c1 | -1.635
Cc1cn2c(n1)CCC(NS(=O)(=O)c1ccc(C)s1)C2 (configuration not stated) | -1.096
CC(C)Nc1nc2c(c(NC3CC3)n1)CCN(C1CCOCC1)CC2 | -24.37
CCN(CC)c1ncc2c(O)nc(C3CCNCC3)cc2n1 | 97.4
Cn1cnc(S(=O)(=O)N2CCOCC2)c1Cl | -4.923
O=c1cc(N2CCOCC2)cnn1CCc1ccc(F)cc1 | -9.338
CCn1cc(NC(=O)C2CCN(CC(=O)N3CCOCC3)CC2)cn1 | -4.13
Cc1nnc2n1CCN(C(=O)COCCOc1ccccc1)C2 | 6.355
CCN1CCCC1CNCc1cc2cc(OC)c(OC)cc2[nH]c1=O (configuration not stated) | 127.9
Cc1cc(NC(=O)C(C)N2CCN(c3nc(C)cs3)CC2)on1 (configuration not stated) | 1.656
Cc1cc(C)n(CC2CCCN2CCC(=O)Nc2cc(C)on2)n1 (configuration not stated) | 109.3
O=C(c1cc(-c2ccn(CC3CC3)n2)n2ccccc12)N1CCOCC1 | -12.76
Cn1cccc1C(=O)N1C[C@H]2CN(CCN3CCCC3)C(=O)[C@H]2C1 | -3.388
COc1ccccc1S(=O)(=O)N1CCC2(CC1)[C@H](O)C[C@@H]2O | -0.7897
Cc1ccc(NC(=O)c2ccc(CC3CC(=O)NC3=O)cc2)cc1O (configuration not stated) | -14.91
O=C(c1cccnc1)N1CCOC(c2ccc(-c3cncnc3)cn2)C1 (configuration not stated) | 91.28
CC(C)C1CN(S(=O)(=O)c2ccc(C#N)cc2)CCS1 (configuration not stated) | -10.5
CC(C)c1cc(NC(=O)CN2CCC(C(N)=O)CC2)on1 | 115.1
O=C(Nc1cccc(N2CCN(CC3CC3)CC2)c1)C1CCCO1 (configuration not stated) | -16.14

SMILES | Percent Effect [%]
CC(CNc1cncc(-n2cccn2)n1)N(C)c1ccccc1 (configuration not stated) | 0.6159
CC(C)C(=O)NC(Cc1cc(N(C)C)nc(C2CC2)n1)c1ccccc1 (configuration not stated) | 86.08
CN1C(=O)CC(c2ccccc2)C12CCN(c1ncccn1)CC2 (configuration not stated) | -22.26
Cc1cc(C(=O)NCC2OCCc3cn(CC4CC4)nc32)c(C)[nH]1 (configuration not stated) | 99.34
CS(=O)(=O)CCC(=O)N1CCC(c2cccc(F)c2)C1 (configuration not stated) | -0.1646
CCCn1ncc(C(=O)N2CCN(C3CCCC3)CC2)c1C | 4.008
Cc1ccc2c(c1)OCCCC2NCc1nccn1CC(C)C (configuration not stated) | -15.26
CC(c1ccccc1F)N(CC(N)=O)C1CC1 (configuration not stated) | 1.619
O=C(NCc1ccoc1)NC1CCN(c2ncccn2)CC1 | 15.54
Cc1ccc(CN2C[C@@H]3COC[C@H](NS(C)(=O)=O)[C@@H]3C2)s1.O=C(O)C(F)(F)F | 111.5
Cc1noc2nc(C3CCN(Cc4ccncc4)CC3)cc(C(F)F)c12 | -5.85
COc1cccc2c1OCC(C(=O)NC1CCN(S(C)(=O)=O)CC1)C2 (configuration not stated) | 11.83
CCCOC1CCCN(Cc2nc(-c3ccc(F)cc3F)oc2C)C1 (configuration not stated) | 11.6
O=C(C[S+]([O-])c1ccc(F)c(F)c1)NCc1cc(F)cc(F)c1 (configuration not stated) | -8.156
Cc1cc(NC(=O)CCCn2ccnc2C)nc(C(C)C)n1 | -7.681
O=C(NCc1ccc(C(=O)O)o1)c1ccc(F)cc1 | 8.231
Nc1nc(CNc2ncnc3c2CCN(Cc2ccoc2)CC3)cs1 | -10.72
Cc1ccc(=O)n(CC2(O)CCN(Cc3cnc(N(C)C)nc3)CC2)n1 | 82.15
Cc1cc(CN(C)C(=O)c2cc(COc3ccccc3)[nH]n2)n[nH]1 | -16.83
Cc1noc2nc(C3CCCN(Cc4ccncc4)C3)cc(C(F)F)c12 (configuration not stated) | 102.2
CC1CN(C)c2ccccc2CN1C(=O)c1cnsn1 (configuration not stated) | -24.53
Cc1cccc(-c2ccc(C(=O)NCC3CCCO3)c(=O)[nH]2)c1 (configuration not stated) | 118.6

SMILES | Percent Effect [%]
Cc1ccc(OCC(O)CN2CCC(Cn3cc(C)cn3)CC2)cc1 (configuration not stated) | 122.4
CN(C)CCN(Cc1ccccn1)C(=O)Nc1cccc(F)c1 | 19.37
COc1ccc([C@@H]2CN(C(=O)CCc3cc(Cl)no3)C[C@H]2N(C)C)cc1 | -5.122
CC(C)c1cc(CN(C)C(=O)CN2CCC(C(N)=O)CC2)no1 | 136.4
O=C(NCCCn1cccn1)C1CCC(=O)N(Cc2ccccc2F)C1 (configuration not stated) | -2.925
CN(Cc1ccc(F)cc1)S(=O)(=O)N1CCOCC1 | -4.525
O=C(CSCc1ccncc1)NCC1CCN(C2CC2)C1 (configuration not stated) | 13.02
O=C1C(N2CC[C@@H](O)C2)CCCN1Cc1cccc(C(F)(F)F)c1 (some centres not stated) | 107.1
Cc1cccc(CN2C(=O)CCC23CCN(c2ccccn2)CC3)n1.O=C(O)C(F)(F)F.O=C(O)C(F)(F)F | 98.24
O=C(O)C(F)(F)F.O=C(O)CCC(=O)N1CCN(CC2CC2)c2ncccc2C1 | -20.91
CCc1cnc(CCNS(C)(=O)=O)s1 | 96.32
CN(Cc1ccoc1)c1ccc(-c2nccn2C)nn1 | -4.933
COc1cc(C(=O)NCCc2cccc(C)c2)on1 | -13.11
Fc1ccc(Nc2ccc(C3CCN(Cc4ncc[nH]4)CC3)nc2)nc1 | 114.5
COc1ccccc1C(=O)N1CCC(Oc2ccc(C#N)cn2)CC1 | -9.351
Cc1cc(C)c(CNC(=O)NCc2nnc3n2CCC3)c(=O)[nH]1 | 8.689
COc1cc(C)nc(N2CCN(C(=O)CCc3cscn3)CC2)n1 | -12.29
COc1cccc2c1OCC(C(=O)NCCc1nc3c(s1)CCC3)C2 (configuration not stated) | 3.483
CNC(=O)NC(=O)C(C)N1CCC(c2c[nH]c3ccc(OC)cc23)CC1 (configuration not stated) | 1.858
